Results taken from PubChem BioAssay AID777 (Sanford-Burnham Center for Chemical Genomics, 2007).
Screen size: about 96,000 compounds; about 19,000 (20%) were called active.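 Rule for the calls: active = blocking of liver enzyme CYP2C9 beyond about 50% at 5 µM (limit read from the data); inactive = the rest.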 Only a sample is shown.

Each molecule was assayed against Cytochrome P450 2C9 (Homo sapiens) (UniProt P11712) (assay: blockers of cytochrome P450 2C9 activity – biochemical, luminescence, ADME assay, primary screen (AID 777)). Conditions: CYP2C9 Supersomes, luciferin-H conversion, at 5 µM, hits give high values.
Chain of Cytochrome P450 2C9 (Homo sapiens) (P11712 whole entry, looked up): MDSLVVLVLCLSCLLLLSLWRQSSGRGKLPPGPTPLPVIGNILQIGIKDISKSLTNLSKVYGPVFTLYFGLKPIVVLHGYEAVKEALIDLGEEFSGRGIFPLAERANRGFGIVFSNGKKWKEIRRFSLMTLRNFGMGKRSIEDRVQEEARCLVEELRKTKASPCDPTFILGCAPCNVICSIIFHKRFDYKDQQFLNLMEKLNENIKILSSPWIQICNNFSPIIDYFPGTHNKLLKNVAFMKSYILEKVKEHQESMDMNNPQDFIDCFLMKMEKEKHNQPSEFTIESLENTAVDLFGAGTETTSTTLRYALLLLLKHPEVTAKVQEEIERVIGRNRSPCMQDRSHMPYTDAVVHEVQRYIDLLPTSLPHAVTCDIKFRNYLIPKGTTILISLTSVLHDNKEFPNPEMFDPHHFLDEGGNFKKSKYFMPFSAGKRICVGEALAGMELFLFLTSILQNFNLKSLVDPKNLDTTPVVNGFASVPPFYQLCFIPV

inhibition, active:
COc1ccc(CCNS(=O)(=O)c2ccc(F)cc2)cc1OC 76.6%, COC(=O)C1=C(C)NC2=C(C(=O)c3ccccc32)C1c1ccc(-c2ccc(C(=O)O)cc2)o1 (stereo unspecified) 97.3%, CC1=CC(C)(C)Nc2ccc(OC(=O)C(Cc3ccccc3)N3C(=O)C4CCCCC4C3=O)cc21 (stereo unspecified) 72.8%, COC(=O)c1ccc(NC(=O)CSc2nnc(-c3ccncc3)n2C)cc1 57.2%, O=C(Cn1cc(C(=O)c2cccs2)c2ccccc21)NCc1cccs1 93.7%, Cc1ccc(-c2noc(CC(c3ccccc3)c3ccccc3)n2)cc1 55.2%, COc1ccccc1N1CCN(C(=O)c2c(-c3c(Cl)cccc3Cl)noc2C)CC1 88%, O=C(CNS(=O)(=O)c1ccc(Br)s1)NCc1ccc2c(c1)OCO2 95.8%, Fc1ccc(-n2c(Cc3ccccc3)nnc2SCc2nc(-c3ccc(Cl)cc3)no2)cc1 62.6%, CCOc1cc(S(=O)(=O)NCc2ccc3c(c2)OCO3)ccc1F 61%, O=C(Cc1ccc(-n2c(=O)[nH]c3ccccc3c2=O)cc1)N1CCN(c2cccc(Cl)c2)CC1 57.5%, CC(=O)c1sc2nc(SCC(=O)N3CCCCC3)[nH]c(=O)c2c1C 95.6%, COc1cccc2sc(Nc3nc(C)c(C(C)=O)s3)nc12 64.5%, CCCc1nc2ccccc2c(=O)n1/N=C/c1ccc(O)c(O)c1 85.3%

inhibition, inactive:
CN(c1ccc(C(=O)NCCC2=CCCCC2)cc1)S(C)(=O)=O -11.3%, COc1ccc(N(CC(=O)NC(C)(C)C)C(=O)c2ccco2)cc1 9.6%, CCOC(=O)N1CCN(C(=O)c2cc3c(ccc4ccccc43)oc2=O)CC1 45.9%, CCC(C)NC(=O)c1cc(Cl)ccc1OC (stereo unspecified) -166%, CSCCC(Nc1nc2ccccc2s1)C(=O)O (stereo unspecified) 25.8%, O=C(CSc1nnc(-c2ccncc2)n1C1CCCCC1)Nc1ccccc1 38.6%, COc1ccccc1N1CCN(C(=O)CN(Cc2ccc(Cl)cc2)S(C)(=O)=O)CC1 41.4%, COc1ccc(CC(=O)Nc2ccc(-c3nnc(-c4ccccc4)o3)cc2)cc1 19%, CCOC(=O)C1(S(=O)(=O)c2ccc(Cl)cc2)CCN(Cc2ccccc2)CC1 21.8%, COc1ccc(NC(=O)CN2CCN(S(=O)(=O)c3ccc(F)cc3)CC2)cc1Cl 17.3%, COc1ccccc1NC(=O)CSc1nnc(Cn2nnc(-c3ccccc3)n2)n1-c1ccccc1 40.2%, Cc1nnc(NC(=O)CSc2nccn2-c2cccc(C)c2C)s1 39.9%, CN(CC(=O)Nc1cccc2c1CCCC2)S(=O)(=O)c1ccc(Cl)cc1 -18.4%, Cc1cnc(NC(=O)CSc2nnc(C)s2)s1 8.4%, CC(=O)Nc1ccc(S(=O)(=O)N2CCCC2C(=O)O)cc1 (stereo unspecified) -11.7%, O=C1CSC2=NCN(c3ccccc3)CN12 26.1%, O=C(O)CN1C(=O)CC(Cc2ccccc2)C1=O (stereo unspecified) 7.4%, Cc1cccc(NC(=O)COc2ccc(Br)cc2C)n1 -11%, O=C(COc1ccc(Br)cc1F)NC1CCN(Cc2ccccc2)CC1 28.8%, COc1ccc(Cc2nnc(SCC(=O)c3cccc([N+](=O)[O-])c3)n2C)cc1 38.7%, CCN1C(=O)/C(=C2/Sc3ccccc3N2CCCS(=O)(=O)O)SC1=S 7%, C=CCN(C(=O)Cn1ncc2c1-c1cc(C)ccc1OC2)c1ccccc1 38.4%, C=CCC(NCc1ccco1)c1ccc(OC)cc1 (stereo unspecified) -14.6%, CC(=C1C(=O)c2ccccc2C1=O)N1CCN(c2ccccn2)CC1 17.1%, Cn1c(C(=O)NCCN2CCc3ccccc3C2)cc2c(=O)[nH]c3ccccc3c21 20%, Cc1ccoc1C(=O)Nc1cccc(Oc2ccccc2)c1 34%, CCNC(=S)NNC(=O)Cc1ccccc1 1.3%, CCCOc1ccc(-c2nc(N)n[nH]2)cc1 3.7%, Cc1cc(NC(=O)c2cc(-c3cccs3)on2)nn1Cc1ccc(Cl)cc1 -17.2%, Cc1c(C(=O)OCC(=O)N(CCC#N)c2ccccc2)oc2c1ccc1ccccc12 -74.8%, COc1nc(N=C(N)N)nc2c(C)cccc12 -9.5%, COc1ccc2ccccc2c1CNCc1ccccn1 -4.5%, CCOC(=O)C1(S(=O)(=O)c2ccccc2)CCN(Cc2ccccc2)CC1 8.3%, CCC(CC)c1nnc(NS(=O)(=O)Cc2ccccc2)s1 34.3%, N#CCCn1cnc2ccccc21 -0.8%, O=C(CNC(=O)Cc1ccccc1)NCC(=O)OCC(=O)c1ccccc1Cl -33.1%, CCn1c2ccccc2c2cc(NC(=O)C/C(C)=N/NC(=O)c3ccccc3N)ccc21 -17.8%, C=CCSc1nc(Cc2ccc(Cl)cc2)nc2ccccc12 2.7%, CCCn1c(=NC(C)=O)c(C(=O)OCC)cc2c(=O)n3ccccc3nc21 17.1%, COc1cccc(Nc2ncccc2C(=O)O)c1 -5.5%, COc1ccc(-n2c(SCC(=O)OC(C)C)nnc2-c2ccccn2)cc1 -13.5%, O=C(NCc1cccnc1)c1cccnc1Sc1ccc(Cl)cc1 39.9%, Cn1c(-c2ccc(F)cc2)cnc1SCC(=O)NCc1ccco1 9.5%, O=S(=O)(Nc1ccccc1N1CCOCC1)c1ccc(Cl)s1 10.6%, CCN(CC)CCN1C(=O)C(=O)/C(=C(/O)c2cnn(-c3ccccc3)c2C)C1c1cccs1 (stereo unspecified) -11.5%, CCNC(=O)CCc1nc(-c2ccc(C(C)(C)C)cc2)no1 -11.4%, Cc1cccc(OCc2nnc(SCc3nc4cc(C(F)(F)F)ccc4c(=O)[nH]3)o2)c1 33%, O=C(c1ccco1)N1CCN(C(=O)C2CC(c3ccc(F)cc3)=NO2)CC1 (stereo unspecified) 5.7%, COc1ccc(/C=N\NC(=O)c2sc(N)nc2C)cc1OC 5.4%, CN(C)c1nc2n(c(=O)n1)CCO2 2.6%, CC(=O)c1sc(NC(=O)c2cccc3ccccc23)nc1C -22.6%, CCCCC(=O)N(c1ccc(OC)cc1)C1C=CS(=O)(=O)C1 (stereo unspecified) 25.7%
